Assay results published in PubChem BioAssay AID1458 (National Center for Advancing Translational Sciences (NCATS), 2008).
In all, about 210,000 compounds went through this assay and about 5,900 (2.8%) were called active. Where a call stands in place of a potency, no number is given. Another 5% or so got no clear call; they are omitted. Calls follow the shape of the dose curve; as a rule, active = well fitted activation curve with a large enough effect; inconclusive = small, poorly fitted or top-dose-only effect; inactive = no such curve, though single readings can be large or run the other way. This excerpt belongs to a sample that is enriched for actives.

experiment: qHTS Assay for Enhancers of SMN2 Splice Variant Expression; conditions: HEK293 SMN2-luciferase splicing reporter, luminescence, 30-36 h; series mostly up to 46.1 µM; also: nearly all actives have a fitted effect of over 55% in size
Procedure, shortened: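 qHTS luciferase splicing reporter: luminescence rises when SMN2 exon 7 is included in transfected HEK293 cells. Compound exposure lasted 30-36 h at 37C, with 4.5 mM final sodium butyrate as control, followed by a ONE-Glo read.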
Potency is read from the fitted curve at half-maximal effect.

Row | SMILES | Potency
1 | O=C(Nc1ccn(Cc2ccccc2)n1)c1n[nH]c([N+](=O)[O-])c1Cl | 3.16 µM (active)
2 | COc1ccc(N(CC(=O)NCCc2ccc(Cl)cc2)S(=O)(=O)c2c(C)nn(C)c2C)cc1 | inactive
3 | CN(CC(=O)Nc1cccc(C(F)(F)F)c1)S(=O)(=O)c1cccs1 | inactive
4 | Cc1cc(NC(=O)Cn2nc(C(F)(F)F)c3c2CCCC3)no1 | 14.1 µM (active)
5 | NC(=O)COC(=O)/C=C/c1ccc2ccccc2n1 | inactive
6 | COc1ccccc1CNC(=O)C(Cc1ccccc1)NS(=O)(=O)c1ccc2c(c1)oc(=O)n2C (stereo not drawn) | inactive
7 | COC(=O)c1nc2ccccc2s1 | inactive
8 | CC(=O)Nc1ccc(/C=N/NC(=O)c2cccs2)cc1 | 17.8 µM (active)
9 | CCOc1ccc2nc(SC(CC)C(=O)Nc3cc(C)on3)sc2c1 (stereo not drawn) | inactive
10 | CCN(CC)CCNC(=O)Cn1ncc2c3ccccc3n(Cc3ccccc3C)c2c1=O | inactive
11 | S=C(Nc1cccc(Cl)c1)Nc1ccc2cn[nH]c2c1 | inactive
12 | CCS(=O)(=O)c1ccc2oc(SCC(=O)N3c4ccccc4CC3C)nc2c1 (stereo not drawn) | inactive
13 | CCOC(=O)c1c(C)[nH]c(C2=NNC(=NC(C)COC)SC2)c1C (stereo not drawn) | 3.16 µM (active)
14 | O=C(Cn1c(=O)n(-c2ccc(F)cc2)c(=O)c2sc3ccccc3c21)NC1CCCC1 | inactive
15 | O=C(Nc1nc2cc3c(cc2s1)OCCO3)c1cccc(S(=O)(=O)N2CCOCC2)c1 | inactive
16 | NC(=O)CSc1nc2c(oc3ccccc32)c(=O)n1Cc1ccccc1 | inactive
17 | Cc1ccc(-c2noc(CSc3nnc(-c4ccc(Cl)cc4)n3C)n2)cc1 | inactive
18 | Cc1cccc(-c2nnc(SCC(=O)N3CCCc4ccccc43)o2)c1 | inactive
19 | COc1ccccc1N1CCN(c2ncnc3onc(-c4cccc(Cl)c4)c23)CC1 | inactive
20 | Cc1cc(C)c(C#N)c(SCC(=O)Nc2ccccc2)n1 | 12.6 µM (active)
21 | O=C1CC(c2ccc(F)cc2F)c2cc3c(cc2N1)OCO3 (stereo not drawn) | inactive
22 | O=C(NCCc1ccccc1)c1ccc2c(c1)N(Cc1ccccc1)C(=O)c1ccccc1S2(=O)=O | inactive
23 | N#Cc1ccccc1NC(=O)c1cccc(COc2ccc(Cl)cc2Cl)c1 | 0.794 µM (active)

Row | SMILES | Potency
24 | CC1=C(C(=O)OCC2CCCCC2)C(c2c(F)cccc2Cl)CC(=O)N1 (stereo not drawn) | inactive
25 | O=C(NCc1ccccn1)Nc1ccc(F)cc1 | inactive
26 | COCCNc1ncnc2ccc(-c3ccccc3CN(C)C)cc12 | inactive
27 | CCc1cc2c(cc3c(=O)n(CC(=O)NCc4cccc(Cl)c4)nc(CC)n32)s1 | inactive
28 | Cc1ccc(C(=O)Nc2ccc(OCc3cc(=O)n4c5c(sc4n3)CCCC5)cc2)cc1 | inactive
29 | CCCOC(=O)Nc1ccccc1C(N)=O | inactive
30 | COc1ccc(-c2nc3ccccc3o2)cc1NC(=O)c1cc([N+](=O)[O-])ccc1N1CCOCC1 | inactive
31 | Cc1ccc(S(=O)(=O)Nc2nc(C)cc(N/N=C/c3ccc(O)cc3)n2)cc1 | inactive
32 | COc1ccc(S(=O)(=O)N(C)C)cc1NC(=O)CSc1ncccn1 | inactive
33 | Cc1cc(C)nc(Nc2cc([N+](=O)[O-])ccc2C)n1 | inactive
34 | Cc1ccc(C)c(N2CCN(C(=O)CCc3c(C)nc4c(c3C)c(=O)n(C)c(=O)n4C)CC2)c1 | inactive
35 | Cc1ccc(NC(=S)NC(=O)c2ccc(-c3ccccc3)cc2)c(C)c1 | inactive
36 | O=C(c1ccc2c(c1)N(Cc1ccccc1)C(=O)c1ccccc1S2(=O)=O)N1CCCC1 | inactive
37 | COc1ccc(C(=O)n2nc(-c3ccc(C)cc3)nc2N)cc1OC | inactive
38 | CCOc1ccc(NC(=O)c2c(NC(=O)Cc3ccccc3)sc3c2CCCCC3)cc1 | inactive
39 | O=C(Cn1cc(C(=O)c2cccs2)c2ccccc21)NCc1cccs1 | inactive
40 | Cc1csc(SCC(=O)Nc2sccc2C#N)n1 | 12.6 µM (active)
41 | Cc1cc2c(cc1C)C(c1cccc(OC(C)C)c1)CC(=O)N2 (stereo not drawn) | inactive
42 | Cc1ccc(-n2cc3ccc([N+](=O)[O-])cc3n2)cc1 | 1.26 µM (active)
43 | CCOC(=O)c1c(NC(C)=O)c2c3c(sc2n1Cc1c(C)cc(C)cc1C)CCCC3 | inactive
44 | CCOc1ccc(-c2cc3nc(C4CCN(C(=O)OC(C)(C)C)CC4)c(C(=O)Nc4ccc(C(=O)OC)cc4)cn3n2)cc1 | inactive
45 | COc1cccc2sc(NNC(=O)c3nc4ccccc4s3)nc12 | inactive
46 | O=C(Nc1ccc(-c2nnc(-c3ccccc3)o2)cc1)C1CCCO1 (stereo not drawn) | 3.55 µM (active)

Row | SMILES | Potency
47 | COc1ccccc1-c1cc(C(F)(F)F)nc(S(=O)(=O)CCCC(=O)Nc2ccc(F)cc2F)n1 | inactive
48 | Cc1c(NS(=O)(=O)c2ccc(Cl)cc2)c(=O)n(-c2ccccc2)n1C | inactive
49 | COc1ccc(C(=O)Nc2nncs2)c(OC)c1 | 11.2 µM (active)
50 | COc1ccc(-c2noc(CSc3nnc(-c4ccccc4)n3-c3ccc(F)cc3)n2)c(OC)c1 | inactive
51 | COc1ccccc1-c1nnc(C2CCN(C(=O)c3ccc(Cl)cc3)CC2)o1 | inactive
52 | Cc1ccc(-c2nnc3c4ccccc4c(C)nn23)cc1NC(=O)c1cccc(Br)c1 | inactive
53 | Cc1[nH]c2ccccc2c1SCC(=O)Nc1nccs1 | 25.1 µM (active)
54 | Cc1ccccc1C(=O)N(Cc1ccc(N(C)C)cc1)CC1CCCO1 (stereo not drawn) | inactive
55 | CCCCN(CC)C(=O)c1c[nH]c2ccc(S(=O)(=O)Nc3cccc(OC)c3)cc2c1=O | inactive
56 | COc1ccc2c(c1)C(c1cccs1)=NNC(c1cccnc1)=N2 | inactive
57 | O=C(c1ccc(C(F)(F)F)cc1)N1CCC(c2nc(-c3ccc(S(=O)(=O)N4CCCC4)cc3)no2)CC1 | inactive
58 | COc1ccc(-c2c(C)nn3c(N4CCC(C(=O)NCCC(C)C)CC4)cc(C)nc23)cc1OC | inactive
59 | Cc1csc(NC(=O)Nc2ccccc2[N+](=O)[O-])n1 | 5.62 µM (active)
60 | Cc1ccc(-n2nc(CO)c(C(=O)NCCc3ccccc3)n2)cc1 | inactive
61 | COc1cc(OC)c(C2C=C(C(=O)O)Nc3ncnn32)cc1OC (stereo not drawn) | inactive
62 | O=C(CSc1nnc2ccccn12)c1ccccc1 | 12.6 µM (active)
63 | CCOC(=O)Cc1ccc(NC(=O)Nc2c[nH]c(=O)[nH]c2=O)cc1 | inactive
64 | Cc1cc(-c2n[nH]c(=S)n2/N=C/C(Br)=C/c2ccccc2)n[nH]1 | inactive
65 | COc1ccc(Cl)cc1NC(=O)c1sc2nc3c(cc2c1N)CN(C)CC3 | inactive
66 | CCOC(=O)C1=C(c2ccccc2)Nc2ncnn2C1c1ccc(Cl)cc1 (stereo not drawn) | inactive
67 | O=C(/C=C/c1cnc2ccccc2n1)NC1CCCCCC1 | 11.2 µM (active)
68 | COc1ccccc1C(=O)Nc1c(C(=O)Nc2ccc(C)cc2)oc2ccccc12 | inactive
